Holding throughout (assay): NCI-60 one-dose screen, 48 h (100 = growth as untreated, 0 = no growth, -100 = all killed)
What all share (details): 10 µM unless noted

Assay [1] deals with HCT-15 colon.
Assay [2] relates to HT29 colon.
Assay [3] concerns SNB-75 CNS.
For assay [4], the system named is SNB-19 CNS.
In assay [5] the test system is U251 CNS.
Assay [6] deals with PC-3 prostate.
In assay [7] the test system is SK-MEL-5 melanoma.
The test system of assay [8] is UACC-62 melanoma.
The subject of assay [9] is LOX IMVI melanoma.
Assay [10] deals with SK-MEL-28 melanoma.

Here are results for 26 compounds from PubChem BioAssay (NCI).

Molecules are shown by their SMILES. About 83,000 compounds went through this panel and 20% of them were active in at least one assay; those are over-represented in the sample as a whole.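 48-hour exposure, single concentration, 96-well plates; percent growth endpoint where 0 means no net growth. Active: below 10.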 A number with no mark means an inactive call. Active and inactive are the calls of the source.

Regarding `COc1c2c(cc3c1C(CCc1ccccc1)N(C)CC3)OCO2` (stereo not given), the growth is 9.64% (active) in [1]; -13.3% (active) in assay [2]; -1.4% (active) in [3]; 8.54% (active) in [4]; -32.5% (active) in [5]; 12.7% in [6]. Also, the growth in assay [7] is -98.2% (active); in assay [8] it was -24% (active); in [9], -92% (active); in assay [10], -5.44% (active).

For `COC(=O)CSC1=C(C)C(=O)C(OC)=C(OC)C1=O`, the growth in assay [1] is 86.3%; in [2], 103%; in assay [3], 66.6%; in assay [4], 90.3%; in assay [5] it was 98.1%; in [6] it was 76.9%. Moreover, the growth in assay [7] is 86.4%; in assay [8], 70.5%; in [9], 83.3%; in [10] it was 104%.

For `Cc1ccc(N=Nc2c(N)nn3c(-c4cc5ccccc5oc4=O)ccnc23)cc1`, the growth in assay [1] was 40.6%; in assay [2], 30.2%; in assay [3], 93.7%; in assay [4] it was 32.2%; in assay [5], 43%; in assay [6], 54.6%. The growth in [7] is 42.4%; in [8], 82.3%; in assay [9] it was 36%; in assay [10], 44.7%.

As for `COc1ccc2oc(=O)c(-c3csc(N/N=C(\C)c4cc(OC)c(OC)c(OC)c4)n3)cc2c1`, the growth was 86.8% in assay [1]; 113% in assay [2]; 154% in [3]; 86.6% in [4]; 92.3% in assay [5]; 67.6% in assay [6]. Besides, the growth in assay [7] is 69.6%; in assay [8], 93.1%; in assay [9], 86.6%; in assay [10] it was 102%.

For `COc1nc(N)ncc1-c1ccc2ncnc(N3CCc4cc(F)c(Cl)cc43)c2c1`, the growth in assay [1] is 23.7%; in [2], 36.7%; in assay [3], -52.7% (active); in assay [4] it was 1.32% (active); in [5], -44.9% (active); in assay [6] it was 66.3%. The growth in assay [7] is 57.5%; in assay [8], 50%; in assay [9] it was 14.5%; in assay [10], 31.3%.

With `FC(F)(F)CN1CCN(CCn2c(C(F)(F)F)cc3c(Cl)ncnc32)CC1`, the growth was -56.7% (active) in assay [1]; 12.5% in assay [2]; -32.1% (active) in assay [3]; -87.5% (active) in [4]; -12.6% (active) in assay [5]; 18.2% in assay [6]. Also, the growth in assay [7] was 9.63% (active); in assay [8], 28.4%; in assay [9], -96.7% (active); in assay [10], 31.3%.

Turning to `C[C@@H]1CN(c2ccc3ncc(C#Cc4cncc(C(=O)Nc5ccc(CN6CCN(C)CC6)c(C(F)(F)F)c5)c4)n3n2)C[C@@H](C)O1`, the growth in assay [1] is -91% (active); in assay [2], -60.5% (active); in assay [3], -95.9% (active); in assay [4], -99.8% (active); in [5], -68.8% (active); in assay [6], -54.9% (active). The growth was -99.6% (active) in assay [7], -65.6% (active) in [8], -96.8% (active) in [9] and -58.4% (active) in [10].

`CCCN(CCC)S(=O)(=O)c1ccc(C(=O)O)cc1.CCCN(CCC)S(=O)(=O)c1ccc(C(=O)O)cc1.[Cl][Pt+2][Cl].[NH2-].[NH2-]`: the growth in assay [1] was 87.8%; in assay [2], 42%; in assay [3], 1.96% (active); in assay [4], 26.7%; in assay [5] it was -27.5% (active); in assay [6], 39.7%. The growth was -91.2% (active) in assay [7], -90.2% (active) in assay [8], -9.75% (active) in assay [9] and 1.28% (active) in assay [10].

As to `CS(=O)(=O)Nc1cc(-c2ccc3ncnc(Nc4ccc(OCc5cccnc5)c(Cl)c4)c3c2)cnc1Cl`, the growth in assay [1] is 13.1%; in [2] it was 5.66% (active); in [3] it was 10.7%; in [4], -0.382% (active); in [5], -34.2% (active); in [6], 3.42% (active). For the same compound, the growth in assay [7] is -94.5% (active); in assay [8], -64.3% (active); in assay [9], -64.2% (active); in assay [10], -6.84% (active).

As to `CC(C)(C)C(=O)c1c2c(c3ccc4c5ccccc5ccc4n13)C(=O)c1ccccc1C2=O`, the growth was 81.7% in [1]; 111% in assay [2]; 122% in assay [3]; 88.7% in assay [4]; 98.5% in assay [5]; 83% in [6]. Moreover, the growth in assay [7] is 78.8%; in [8], 97.2%; in assay [9], 73.2%; in [10] it was 105%.

Take `N/C(=N\c1nc2ccccc2s1)NC(=O)Nc1ccccc1F`: the growth in assay [1] was 25.7%; in assay [2] it was 5.46% (active); in assay [3], -0.749% (active); in assay [4], 28.9%; in assay [5], 11.2%; in assay [6] it was 33.3%. The growth in [7] was -0.0152% (active); in assay [8], 25.3%; in [9], 27%; in assay [10], 57.3%.

In the case of `COC(=O)c1cc(C(=O)C(F)(F)F)n2c3ccccc3c3ccccc3c12`, the growth is 93.8% in assay [1]; 96.1% in assay [2]; 6.37% (active) in assay [3]; 67.8% in assay [4]; 70.1% in assay [5]; 66.8% in assay [6]. Moreover, the growth is 95.8% in [7], 69.3% in assay [8], 77.2% in assay [9] and 111% in assay [10].

Take `COc1cc(/C=C/C(=O)c2cnn(-c3cc(=O)[nH]c4ccc(Br)cc34)c2C)cc(OC)c1OC`: the growth in [1] was -54.9% (active); in [2] it was -58.7% (active); in [3] it was 9.81% (active); in [4], -2.48% (active); in [5], -76.7% (active); in assay [6] it was -23.9% (active). Besides, the growth in [7] is -96.2% (active); in [8] it was -71.7% (active); in assay [9], -89.8% (active); in [10], -53% (active).

For `CC(=O)C[n+]1cccc2c3ccccc3ccc21`, the growth was 97.5% in [1]; 93.4% in assay [2]; 113% in assay [3]; 69.8% in assay [4]; 59.9% in assay [5]; 85.1% in [6]. The growth in assay [7] was 56.6%; in assay [8] it was 73.3%; in [9], 99.8%; in [10] it was 95.6%.

On to `CC1=C(C(=O)Nc2ccccc2)C(c2ccc3ccccc3c2)n2c(nc3ccccc32)N1` (stereo not given), for which the growth in [1] is 40.5%; in [2] it was 69%; in [3] it was -11.1% (active); in assay [4], 79.4%; in [5], 28.6%; in assay [6], 21.7%. The growth in assay [7] was 87.3%; in assay [8] it was 75%; in [9] it was 9.5% (active); in assay [10] it was 63.2%.

Take `CCCCCCCOc1ccc(S(=O)(=O)Nc2ccc(C)c(F)c2C(=O)O)cc1`: the growth is 79.4% in [1]; 121% in [2]; 104% in [3]; 89.4% in assay [4]; 91.4% in [5]; 91% in [6]. Moreover, the growth in assay [7] was 96.7%; in assay [8] it was 90.6%; in [9] it was 98.9%; in [10] it was 117%.

On to `COc1ccc2c(c1)c(-c1cc(N)n3nc(-c4c[nH]c5ccccc45)cc3n1)cn2C`, for which the growth was -69.8% (active) in [1]; -71.7% (active) in [2]; -24.8% (active) in assay [3]; -57.1% (active) in assay [4]; -87.8% (active) in [5]; 1.08% (active) in [6]. In addition, the growth is -94.8% (active) in [7], -92% (active) in assay [8], -86.1% (active) in assay [9] and -94.6% (active) in assay [10].

Take `O=C(CSc1nc2ccccc2c(=O)[nH]1)NNC(=O)c1ccccc1Cl`: the growth in [1] is 107%; in assay [2], 109%; in [3], 72.6%; in [4], 92.4%; in assay [5], 96.3%; in [6], 123%. For the same compound, the growth in assay [7] is 106%; in assay [8], 110%; in assay [9], 102%; in assay [10], 148%.

On to `CCCCNC(=S)Nc1ccc(OCc2nc3ccc(Cl)cc3[nH]2)cc1`, for which the growth in assay [1] is 14.5%; in assay [2], 28.4%; in [3], 26.4%; in assay [4] it was 53%; in assay [5], 23.7%; in assay [6], 35.4%. In addition, the growth is 42.5% in [7], 29.9% in [8], -29.8% (active) in assay [9] and 45.5% in assay [10].

As for `COc1cc(C2CC(c3ccc(F)cc3)=Nc3c(N)nc(N)nc3N2)ccc1Oc1nc(Nc2ccc(F)cc2)nc(N(C)C)n1` (stereo not given), the growth is 35.7% in [1]; 22.1% in assay [2]; 58.3% in [3]; 65.1% in assay [4]; 52.9% in [5]; 27% in assay [6]. Also, the growth in assay [7] is -94.3% (active); in assay [8], 73.4%; in assay [9], 38.5%; in assay [10], 84.2%.

As for `CCCSc1nnc(-c2c(C)nc3sccn23)o1`, the growth in assay [1] is 65.8%; in assay [2], 101%; in [3], 91.5%; in assay [4], 81.2%; in assay [5], 87.5%; in assay [6], 86.6%. Besides, the growth in assay [7] was 81.6%; in [8] it was 69.1%; in [9] it was 88.9%; in assay [10], 106%.

Turning to `C[C@@H]1[C@H]2C[C@@H](C[C@H]1NCc1nc3ccccc3n1C1CCCCCC1)C2(C)C`, the growth in assay [1] is 27.3%; in assay [2], 51.4%; in assay [3], 82%; in assay [4], 59.3%; in [5] it was 67.2%; in assay [6], 37.1%. The growth in [7] is 4.99% (active); in assay [8], 47.9%; in assay [9] it was 44%; in assay [10], 77.5%.

As for `Clc1ccc(CNc2nc(SCCN3CCOCC3)nc3c2cnn3CC(Cl)c2ccc(Br)cc2)cc1` (stereo not given), the growth in assay [1] is 1.95% (active); in [2] it was -51.5% (active); in assay [3], 76.2%; in assay [4] it was 50.4%; in [5], 38.3%; in [6], 34.3%. In addition, the growth in [7] is 42.3%; in assay [8], 57.5%; in [9], 30.9%; in [10], 56.2%.

Take `O=C(O)CC1S/C(=N/N=C/c2nc3ccccc3s2)NC1=O` (stereo not given): the growth in assay [1] is 76.5%; in [2] it was 114%; in assay [3] it was 96.9%; in [4] it was 96.3%; in assay [5], 89.8%; in assay [6], 103%. Moreover, the growth was 96.9% in [7], 114% in assay [8], 100% in assay [9] and 117% in assay [10].

For the compound `COC(=O)c1cc(C(=O)C(Br)Br)n2c1ccc1c3ccccc3ccc12`, the growth in assay [1] is 34.2%; in assay [2] it was 63.1%; in [3], 66.4%; in [4], 58.6%; in assay [5], 44.3%; in [6] it was 56.3%. Moreover, the growth is 61.7% in assay [7], 51.8% in assay [8], 41.4% in assay [9] and 105% in [10].

As for `O=C(Nc1nc2ccc([N+](=O)[O-])cc2s1)Nc1ccccc1F`, the growth is 13.9% in [1]; 5.55% (active) in [2]; 18.8% in assay [3]; 10.2% in assay [4]; 6.8% (active) in [5]; 13.9% in assay [6]. Further, the growth is -51.6% (active) in assay [7], 22.4% in assay [8], 10.5% in [9] and 22% in assay [10].
